TDP1 cell CPT = qHTS for Inhibitors of human tyrosyl-DNA phosphodiesterase 1 (TDP1): qHTS in cells in presence of CPT; chicken DT40 Tdp1-/-;hTDP1 cells + 20 nM CPT, ATP luminescence, 48 h; Potency, µM (titrated, usually from 46.2 µM), without a hit: top-dose activity change, negative = growth inhibition, most hits filed as inhibitors; 420,000 compounds, 12% hits; also: potency is read from the fitted curve at half-maximal effect; nearly all actives have a fitted effect of over 55% in size
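Cell growth measured by CellTiter-Glo luminescence after a minimum 48 h, 37 C compound exposure with 20 nM CPT in Tdp1-knockout DT40 cells stably expressing hTDP1, seeded 400/well; qHTS titration format.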
TDP1 block = qHTS Assay for Inhibitors of Tyrosyl-DNA Phosphodiesterase (TDP1) | Tyrosyl-DNA phosphodiesterase 1 (Homo sapiens), Q9NUW8 | recombinant TDP1, AlphaScreen DNA substrate cleavage | Potency, µM (titrated, usually from 130 µM), inactives show at the top dose activity change, negative = inhibition, usual class: inhibitors | 350,000 compounds, 0.28% hits | AID 485290, 2010; also: potency is read from the fitted curve at half-maximal effect; nearly all actives have a fitted effect of over 40% in size
Target sequence (Q9NUW8 whole entry, looked up): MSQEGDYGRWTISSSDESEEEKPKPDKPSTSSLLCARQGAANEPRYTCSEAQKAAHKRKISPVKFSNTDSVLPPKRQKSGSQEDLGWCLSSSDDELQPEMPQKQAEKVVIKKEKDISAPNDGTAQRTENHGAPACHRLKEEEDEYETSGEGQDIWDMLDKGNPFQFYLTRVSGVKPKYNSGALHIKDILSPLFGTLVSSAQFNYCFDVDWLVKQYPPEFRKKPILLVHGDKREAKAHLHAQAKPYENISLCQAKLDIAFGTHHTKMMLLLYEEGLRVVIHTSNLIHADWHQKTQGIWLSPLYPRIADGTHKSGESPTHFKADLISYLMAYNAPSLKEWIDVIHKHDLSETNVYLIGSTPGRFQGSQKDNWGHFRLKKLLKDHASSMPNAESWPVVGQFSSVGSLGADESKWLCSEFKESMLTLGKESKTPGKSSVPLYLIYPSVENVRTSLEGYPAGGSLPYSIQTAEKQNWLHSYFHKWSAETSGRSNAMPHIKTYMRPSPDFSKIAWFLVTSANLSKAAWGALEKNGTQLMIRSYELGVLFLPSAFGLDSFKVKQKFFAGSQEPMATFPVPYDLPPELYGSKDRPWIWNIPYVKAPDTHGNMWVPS
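Signal: AlphaScreen proximity between streptavidin donor and anti-FITC acceptor beads on intact substrate. Reaction: Tdp1 1 nM, substrate 15 nM final, 5 min RT after 15 min compound preincubation.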
CtBP-E1A blk = qHTS Assay for Inhibitors of the CtBP/E1A Interaction. 340,000 compounds, 0.49% hits. CtBP / adenovirus E1A interaction (AlphaScreen). activity change, % (no concentration beside the values). AlphaScreen GST-E1A/His-CtBP binding, 1536-well; active compounds read low; in the data active = activity change below about -65%; inconclusive = mostly about -30% to -63%
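GST-E1A and His-tagged CtBP (125 nM each as 5X stock) were preincubated with pin-transferred compound for 2 h at 37 °C in the dark, then glutathione donor and nickel acceptor beads were added for 1 h before AlphaScreen reading.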
TDP1 cell noCPT = qHTS for Inhibitors of human tyrosyl-DNA phosphodiesterase 1 (TDP1): qHTS in cells in absence of CPT; DT40 Tdp1-/- hTDP1 cells, no CPT, ATP luminescence, 48 h; Potency, µM (series often up to 46.2 µM), for inactives: at the top dose activity change, negative = growth inhibition, usual class: inhibitors; 420,000 compounds, 15% hits; AID 686978, 2013; also: potency is read from the fitted curve at half-maximal effect; nearly all actives have a fitted effect of over 55% in size
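A cellular qHTS used chicken DT40 cells lacking endogenous Tdp1 but carrying stably transfected human TDP1. Compounds were applied without camptothecin, and cell growth kinetics were judged by ATP-dependent luminescence after ≥48 hr.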
Six1-Eya2 blk = qHTS Assay for Inhibitors of the Six1/Eya2 Interaction; activity change, % (concentration not given with the values); AlphaScreen GST-Six1/His-Eya2 binding, biochemical; active compounds read low; 360,000 compounds, 0.56% hits; Homeobox protein SIX1 (Homo sapiens) + Protein phosphatase EYA2 (Homo sapiens), …; in the data active = activity change below about -65%; inconclusive = mostly about -30% to -63%
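Homogeneous AlphaScreen proximity assay pairing GST-Six1 with His-tagged Eya2 (added as 5X mix: 250 nM and 500 nM) in 50 mM Tris pH 8.0, 300 mM NaCl, 1 mM TCEP. Glutathione donor and nickel acceptor beads; 1 h, 37 °C, dark.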
IL1B secr inh = qHTS for Inhibitors of Inflammasome Signaling: IL-1-beta AlphaLISA Primary Screen | THP-1 LPS/ATP IL-1B secretion, AlphaLISA, 16 h; active compounds read low | activity change, % at 57.5 µM | 360,000 compounds, 4.7% hits; in the data active = activity change below about -50%; inconclusive = mostly about -30% to -49%
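Secreted IL-1B measured by AlphaLISA bead assay after 16 h compound exposure of THP-1 cells; compounds (final up to 57.5 uM) added 1 h before LPS (250 ng/mL) and ATP (1.25 mM) stimulation; lower signal means less secretion.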
* marks the source's active call; other numbers are inactive results; i = inactive; ? = inconclusive; · = no result given; [ ] = another dose, or the depositor's remark. Only some compounds are listed: those with a hit (about 18% of all), similar ones and a draw of the others. Unless noted, calls follow the shape of the dose curve; as a rule, active = well fitted curve in the direction sought with a large enough effect; inconclusive = small, poorly fitted or top-dose-only effect, or another doubt; inactive = no such curve, though single readings can be large; an effect the other way counts as inactive or inconclusive. % is scaled to controls: 0 for no effect and ±100 for the full control effect.

SMILES	TDP1 cell CPT	TDP1 block	CtBP-E1A blk	TDP1 cell noCPT	Six1-Eya2 blk	IL1B secr inh
COc1ccc(CCNC(=O)c2ccc(Cl)cc2Cl)cc1	?	-2%	7	-11%	5	-27
CCCC[C@@H]1C[C@H]1[C@@H](NC(=O)c1cccs1)c1ccc(Cl)cc1	29µM*	3%	28	15µM*	21	-19
CC1(C)CC(NC(=O)c2ccc(Cl)c(S(=O)(=O)N(Cc3ccccc3)c3ccccc3)c2)CC(C)(C)N1	?	·	-9	?	-2	-110*
O=C(/C=C/c1ccccc1)N/C(=C/c1ccccc1)C(=O)Nc1ccc(C(=O)O)cc1	?	2%	0	?	-4	-14
Cc1ccc2c(c1)c1c3n2CCN(C(=O)CN2CCN(C)CC2)C3CCC1 (stereo not given)	?	10%	-8	16µM*	-20	-22
CC(=O)N1CCN(Cc2nc3cc(NC(=O)Cn4nc(C)c5ccccc5c4=O)ccc3n2C)CC1	7%	4%	18	-32%	-5	0
COc1ccc(C(=O)N2CCC3(CCCN(Cc4ccc(C#N)cc4)C3)CC2)cc1	-26%	·	·	18µM*	·	·
O=C(CCl)Nc1ccccc1Sc1ccccc1	?	-2%	-2	?	-3	?
Cc1cnn(CCC(=O)NNC(=S)Nc2ccccc2)c1	11µM*	9%	0	18µM*	5	10
CCN(CC)C(=O)C1=C(C)N(Cc2ccc(OC)cc2)C(=O)C(CC(=O)NCC2CCCCC2)C1 (stereo not given)	?	·	1	21µM*	-2	-12
CC1O[C@@H](OC2C(COC3OC(CO)C(O)[C@H](O)C3O)OC(OC3CC[C@]4(C)C(CC[C@@]5(C)[C@@H]4CC=C4[C@@H]6CC(C)(C)CC[C@]6(CO)C(O)C[C@]45C)C3(C)C)C(O)C2O)C(O)C(O)C1O (stereo not given in full)	13%	1%	7	7%	0	9
CCOC(=O)N1CCN(S(=O)(=O)c2ccc(C(=O)Nc3sc4c(c3C(N)=O)CC(C)(C)NC4(C)C)cc2)CC1	-3%	13%	-6	25%	-6	-1
CN1CCN(c2ccccc2NC(=O)c2ccc(-c3ccccc3[N+](=O)[O-])o2)CC1	15µM*	7%[56.1 µM]	-30	16µM*	?	0
COc1ccc(/C=c2\[nH]c(=O)/c(=C/c3ccc(OC)cc3)[nH]c2=O)cc1	0%	·	·	-1%	·	·
CCOC(=O)CSc1nc(C)c(C(C)=O)cc1C#N	-5%	-9%	5	4%	1	4
O=C(NCCN1CCOCC1)C(=O)NCC1OCCN1C(=O)c1ccc(Cl)cc1 (stereo not given)	-18%	4%	3	-4%	5	5
COc1ccccc1/C=C(\C)C(=O)c1c(C)cc(C)[nH]c1=O	-1%	·	7	13%	14	0
COc1ccccc1CNC(=O)COc1ccccc1OC	-9%	0%	4	-1%	1	-2
O=C(Cn1c(SCC(=O)NC2CCCC2)nnc1-c1ccncc1)Nc1ccc2c(c1)OCO2	-1%	5%	4	-27%	-14	23
C#CCOCCOCCOCCNc1nc(N2CCN(C(=O)Cn3cc(CC(C)O)nn3)CC2)nc(N2CCN(C(=O)Cn3cc(CC(C)O)nn3)CC2)n1 (stereo not given)	-7%	-1%	·	-4%	-3	20
Cc1cc(OCCCn2ccnc2)ccc1[N+](=O)[O-]	-29%	7%	3	?	0	-79*
COc1ccc(C2(C)NC(=O)N(CC(=O)N(c3ccccc3)C3CCS(=O)(=O)C3)C2=O)cc1 (stereo not given)	1%	0%	4	-8%	0	19
CC(C)OC(=O)c1c2c(n3ccccc13)C(=O)c1ccccc1C2=O	15µM*	-2%	-10	13µM*	-17	0
CCCCc1cc(=O)oc2c3c(cc(OCC(=O)N4CCC[C@H]4C(=O)O)c12)OC(C)(C)CC3	10%	·	3	10%	0	5
CCN(CC)C(=O)CSc1nc2cc3c(cc2c(=O)n1CCCC(=O)NCc1ccc(OC)cc1)OCO3	?	-1%	2	?	0	-26
SMILES	TDP1 cell CPT	TDP1 block	CtBP-E1A blk	TDP1 cell noCPT	Six1-Eya2 blk	IL1B secr inh
CCOC(=O)C1CCCN(S(=O)(=O)c2cc(Br)cc3c2N(C(=O)CC)CC3)C1 (stereo not given)	?	2%	-18	?	-3	19
Cc1cn([C@H]2C[C@H](O)[C@@H](CCC(=O)NCCCc3ccccc3)O2)c(=O)[nH]c1=O	5%	·	5	11%	4	-9
COc1ccccc1C(=O)NNC(=O)c1ccc(F)cc1	1%	-1%	-4	-14%	5	9
CCc1nnc(NC(=S)Nc2ccccc2)s1	5.8µM*	4%	5	-69%	2	8
Cc1cc(C(=O)N2CC=C(c3ccccc3)CC2)c2ccccc2n1	0.58µM*	-4%	0	0.92µM*	0	-3
CCc1cc(-c2n[nH]c(C)c2-c2nc(C)cs2)c(O)cc1OC	0%	·	16	-28%	-3	-78*
O=C(CN1CCN(CC(=O)Nc2ccccc2Cl)CC1)NCC1(N2CCCCC2)CCCCC1	?	0%	·	21µM*	1	-8
O=C(Nc1cccc(F)c1)N1CC[C@@]2(CCCN(C(=O)c3cccc(F)c3)C2)C1	8%	·	·	-5%	·	·
O=S(=O)(/N=C(/Sc1ccccc1)c1ccccc1)c1ccc(Cl)cc1	?	-9%	·	16µM*	·	·
Cn1cc(Br)c(C(=O)N/N=C/c2cc3ccccc3nc2Cl)n1	?	3%	?	21µM*	-3	-24
CC(=O)c1ccc(NC(=O)CSc2nc(Nc3ccccc3)nc(N3CCOCC3)n2)cc1	?	-10%	0	?	-10	i
CCN1C(=O)[C@H]2[C@@H](c3ccc(C)cc3)N3C(=O)N(c4ccc(OC)cc4)C(=O)[C@@]3(Cc3ccc(Cl)cc3)[C@H]2C1=O	-10%	·	-14	-25%	-4	6
COc1ccc(S(=O)(=O)n2[nH]c(=O)c(CCO)c2C)cc1	-6%	0%	1	24%	7	-6
CC(=O)N1CCC(N(Cc2ccc(C)o2)C(=O)Nc2ccccc2F)CC1	-17%	7%	·	-27%	·	·
CN1OC[C@@H]2CN(Cc3ccccc3)[C@H](c3cccc(Oc4ccccc4)c3)C[C@@H]21	26µM*	·	-10	23µM*	-13	-9
COc1ccc(S(=O)(=O)Nc2cccc(N(C)S(C)(=O)=O)c2)cc1C	26µM*	-2%	-10	21µM*	6	10
Cc1ccc2c(=O)cc(C(=O)Nc3ccc(S(=O)(=O)N4CCCCC4)cc3)oc2c1	-23%	-2%	·	-19%	·	·
